Source: PubChem BioAssay AID1159580 (chemical genetic matrix, 2015)
The campaign covered roughly 5,500 compounds. About 2,000 (36%) were called active. Another 18% or so got no clear call; they are omitted. Cut-off read from the data, not from the text of the source: active = normalized growth mostly below about 0.91 (no sharp cut-off); inconclusive = no clear call, values can overlap the other calls; inactive = mostly above about 0.92. This is one part of the list.

Assay: chemical genetic growth profiling, strain panel (AID 1159580);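 note: tested at 20 µM; growth read once vehicle control cultures reached saturation at 30 °C; 1 = growth at the plate median or of vehicle wells; lower values mean less growth of the strain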
Conditions: growth OD
[1] = S. cerevisiae deletion strains, locus YAL013W, strain DEP1, hits give low values
[2] = S. cerevisiae deletion strains, locus YBR229C, strain ROT2, hits give low values
[3] = S. cerevisiae deletion strains, locus YDL101C, strain DUN1, hits give low values
[4] = S. cerevisiae deletion strains, locus YDR150W, strain NUM1, hits give low values
[5] = S. cerevisiae deletion strains, locus YEL061C, strain CIN8, hits give low values
[6] = S. cerevisiae deletion strains, locus YGR078C, strain PAC10, hits give low values
[7] = S. cerevisiae deletion strains, locus YHR030C, strain SLT2, hits give low values
[8] = S. cerevisiae deletion strains, locus YHR087W, strain rtc3, hits give low values
[9] = S. cerevisiae deletion strains, locus YJL187C, strain SWE1, hits give low values
[10] = S. cerevisiae deletion strains, locus YJR043C, strain POL32, hits give low values
[11] = S. cerevisiae deletion strains, locus YJR075W, strain HOC1, hits give low values
[12] = S. cerevisiae deletion strains, locus YLR039C, strain RIC1, hits give low values
[13] = S. cerevisiae deletion strains, locus YLR058C, strain SHM2 (second series), hits give low values
[14] = S. cerevisiae deletion strains, locus YLR085C, strain ARP6, hits give low values
[15] = S. cerevisiae deletion strains, locus YLR262C, strain YPT6, hits give low values
[16] = S. cerevisiae deletion strains, locus YML094W, strain GIM5, hits give low values
[17] = S. cerevisiae deletion strains, locus YMR219W, strain ESC1, hits give low values
[18] = S. cerevisiae deletion strains, locus YMR263W, strain SAP30, hits give low values
[19] = S. cerevisiae deletion strains, locus YNL153C, strain GIM3, hits give low values
[20] = S. cerevisiae deletion strains, locus YNL298W, strain CLA4 (second series), hits give low values
[21] = S. cerevisiae deletion strains, locus YNL322C, strain KRE1, hits give low values
[22] = S. cerevisiae deletion strains, locus YNR030W, strain Alg12, hits give low values
[23] = S. cerevisiae deletion strains, locus YPL055C, strain LGE1, hits give low values
[24] = S. cerevisiae deletion strains, locus YPL241C, strain CIN2, hits give low values
[25] = S. cerevisiae deletion strains, locus YPR135W, strain CTF4, hits give low values
[26] = S. cerevisiae deletion strains, locus YDL134C, strain PPH21, hits give low values
[27] = S. cerevisiae deletion strains, locus YGR229C, strain SMI1, hits give low values
[28] = S. cerevisiae deletion strains, locus YMR307W, strain GAS1, hits give low values

Measured: normalized growth

COCc1cc(=O)n2[nH]c(C(C)(C)C)cc2n1
active: [9] 0.162
inactive: [1] 1.01 | [2] 0.986 | [3] 0.996 | [4] 1.04 | [5] 0.939 | [6] 1.01 | [7] 1.07 | [8] 1.01 | [10] 1.04 | [11] 1.01 | [12] 1.02 | [13] 0.988 | [14] 0.959 | [15] 1.03 | [16] 0.986 | [17] 0.996 | [18] 1.04 | [19] 1.02 | [20] 0.965 | [21] 0.999 | [22] 1.01 | [23] 1.08 | [24] 0.977 | [25] 1.14

Clc1ccc(CN2CCN(c3cccc4[nH]ccc34)CC2)cc1Cl
inactive: S. cerevisiae deletion strains, locus YAR019C, strain CDC15, hits give low values 0.997 | S. cerevisiae deletion strains, locus YBL105C, strain PKC1, hits give low values 0.993 | S. cerevisiae deletion strains, locus YBR135W, strain CKS1, hits give low values 0.995 | S. cerevisiae deletion strains, locus YBR136W, strain MEC1, hits give low values 0.994 | S. cerevisiae deletion strains, locus YBR160W, strain CDC28, hits give low values 0.986 | S. cerevisiae deletion strains, locus YDL017W, strain CDC7, hits give low values 0.994 | S. cerevisiae deletion strains, locus YDL028C, strain MPS1, hits give low values 0.999 | [3] 0.988 | S. cerevisiae deletion strains, locus YDL108W, strain KIN28, hits give low values 0.983 | S. cerevisiae deletion strains, locus YDL132W, strain cdc53, hits give low values 0.993 | S. cerevisiae deletion strains, locus YDL214C, strain PRR2, hits give low values 0.962 | S. cerevisiae deletion strains, locus YDR052C, strain DBF4, hits give low values 0.996 | S. cerevisiae deletion strains, locus YDR054C, strain cdc34, hits give low values 0.993 | S. cerevisiae deletion strains, locus YDR226W, strain ADK1, hits give low values 0.984 | S. cerevisiae deletion strains, locus YDR477W, strain SNF1, hits give low values 0.972 | S. cerevisiae deletion strains, locus YER123W, strain YCK3, hits give low values 0.917 | S. cerevisiae deletion strains, locus YER133W, strain GLC7, hits give low values 0.977 | S. cerevisiae deletion strains, locus YFL009W, strain cdc4, hits give low values 0.986 | S. cerevisiae deletion strains, locus YFL029C, strain CAK1, hits give low values 0.994 | S. cerevisiae deletion strains, locus YFR003C, strain YPI1, hits give low values 0.992 | S. cerevisiae deletion strains, locus YFR019W, strain FAB1, hits give low values 0.971 | S. cerevisiae deletion strains, locus YFR028C, strain CDC14, hits give low values 0.991 | S. cerevisiae deletion strains, locus YGR040W, strain KSS1, hits give low values 0.962 | S. cerevisiae deletion strains, locus YGR052W, strain FMP48, hits give low values 1.1 | S. cerevisiae deletion strains, locus YGR092W, strain DBF2, hits give low values 0.942 | S. cerevisiae deletion strains, locus YHR079C, strain IRE1, hits give low values 1.11 | S. cerevisiae deletion strains, locus YHR082C, strain KSP1, hits give low values 1.09 | S. cerevisiae deletion strains, locus YHR205W, strain SCH9, hits give low values 0.974 | S. cerevisiae deletion strains, locus YIL147C, strain SLN1, hits give low values 0.992 | S. cerevisiae deletion strains, locus YJL095W, strain BCK1, hits give low values 1.1 | S. cerevisiae deletion strains, locus YJL128C, strain PBS2, hits give low values 0.946 | S. cerevisiae deletion strains, locus YJL157C, strain FAR1, hits give low values 0.968 | S. cerevisiae deletion strains, locus YJR016C, strain ILV3, hits give low values 0.993 | S. cerevisiae deletion strains, locus YJR066W, strain TOR1 (second series), hits give low values 0.958 | S. cerevisiae deletion strains, locus YJR066W, strain TOR1, hits give low values 1.13 | S. cerevisiae deletion strains, locus YKL048C, strain ELM1, hits give low values 0.988 | S. cerevisiae deletion strains, locus YKL067W, strain YNK1, hits give low values 0.982 | S. cerevisiae deletion strains, locus YKL101W, strain HSL1, hits give low values 0.968 | S. cerevisiae deletion strains, locus YKL193C, strain SDS22, hits give low values 0.992 | S. cerevisiae deletion strains, locus YKL203C, strain TOR2, hits give low values 1.04 | S. cerevisiae deletion strains, locus YLR113W, strain HOG1, hits give low values 1.07 | S. cerevisiae deletion strains, locus YLR133W, strain CKI1, hits give low values 0.977 | S. cerevisiae deletion strains, locus YLR403W, strain SFP1, hits give low values 0.965 | S. cerevisiae deletion strains, locus YML070W, strain DAK1, hits give low values 0.964 | S. cerevisiae deletion strains, locus YMR001C, strain CDC5, hits give low values 0.993 | S. cerevisiae deletion strains, locus YMR205C, strain PFK2 (second series), hits give low values 0.976 | S. cerevisiae deletion strains, locus YMR277W, strain FCP1, hits give low values 1 | S. cerevisiae deletion strains, locus YNL006W, strain LST8, hits give low values 0.999 | S. cerevisiae deletion strains, locus YNL020C, strain ARK1, hits give low values 0.981 | S. cerevisiae deletion strains, locus YNL161W, strain CBK1, hits give low values 0.998 | S. cerevisiae deletion strains, locus YNL183C, strain NPR1, hits give low values 1.11 | S. cerevisiae deletion strains, locus YNL207W, strain RIO2, hits give low values 0.993 | S. cerevisiae deletion strains, locus YNL222W, strain SSU72, hits give low values 0.992 | S. cerevisiae deletion strains, locus YNL307C, strain MCK1 (second series), hits give low values 0.995 | S. cerevisiae deletion strains, locus YOL078W, strain AVO1, hits give low values 0.996 | S. cerevisiae deletion strains, locus YOL136C, strain PFK27, hits give low values 0.974 | S. cerevisiae deletion strains, locus YOR061W, strain CKA2, hits give low values 0.955 | S. cerevisiae deletion strains, locus YOR119C, strain RIO1, hits give low values 1.03 | S. cerevisiae deletion strains, locus YOR231W, strain MKK1, hits give low values 1.08 | S. cerevisiae deletion strains, locus YOR329C, strain SCD5, hits give low values 0.999 | S. cerevisiae deletion strains, locus YPL031C, strain PHO85, hits give low values 0.977 | S. cerevisiae deletion strains, locus YPL153C, strain RAD53, hits give low values 0.97 | S. cerevisiae deletion strains, locus YPL204W, strain HRR25, hits give low values 0.979 | S. cerevisiae deletion strains, locus YPL209C, strain IPL1, hits give low values 0.997 | S. cerevisiae deletion strains, locus YPL256C, strain CLN2, hits give low values 1.07 | S. cerevisiae deletion strains, locus YPR025C, strain CCL1, hits give low values 0.995 | S. cerevisiae deletion strains, locus YPR106W, strain ISR1, hits give low values 0.99 | S. cerevisiae deletion strains, locus YPR111W, strain DBF20, hits give low values 0.992 | S. cerevisiae deletion strains, strain NNK1, hits give low values 0.993 | S. cerevisiae deletion strains, strain TSCII, hits give low values 1
active: [7] 1.16 [resistant]

c1ccc(CN2CCC(n3nnc4cccnc43)CC2)cc1
inactive: [1] 0.995 | [2] 1.01 | S. cerevisiae deletion strains, locus YCL061C, strain MRC1, hits give low values 1.02 | [3] 0.987 | [26] 0.993 | [4] 0.997 | [5] 1.01 | [6] 1.01 | [27] 0.997 | [7] 0.995 | [8] 1.01 | [10] 1.01 | [11] 1 | [12] 1 | [13] 1.04 | [14] 0.995 | [15] 0.957 | [16] 0.984 | [17] 1 | [18] 1.01 | [19] 1.01 | [20] 0.965 | [21] 0.996 | [22] 1.01 | [23] 1.03 | [24] 0.983 | [25] 1.01

CC1(C)CCC=[N+]1[O-]
inactive: [1] 1 | S. cerevisiae deletion strains, locus YAL040C, strain CLN3, hits give low values 1.04 | S. cerevisiae deletion strains, locus YCL061C, strain MRC1 (second series), hits give low values 1.01 | [4] 1 | S. cerevisiae deletion strains, locus YDR363W, strain ESC2, hits give low values 1.02 | S. cerevisiae deletion strains, locus YER002W, strain NOP16, hits give low values 0.98 | [27] 1.05 | [11] 1.03 | [18] 1 | [28] 1.01 | S. cerevisiae deletion strains, locus YNL175C, strain NOP13, hits give low values 0.993 | S. cerevisiae deletion strains, locus YNL197C, strain WHI3, hits give low values 1.01 | S. cerevisiae deletion strains, locus YNL224C, strain SQS1, hits give low values 1 | [21] 1.01 | S. cerevisiae deletion strains, locus YOR083W, strain WHI5 (second series), hits give low values 1.03 | [24] 1

CCOC(=O)CSc1nc2cc(C(F)(F)F)cnc2n1C
inactive: [1] 0.984 | [2] 0.98 | [3] 1.01 | [26] 0.975 | [4] 0.99 | [5] 0.993 | [6] 0.983 | [27] 1.01 | [7] 0.909 | [8] 0.96 | [10] 0.988 | [11] 0.997 | S. cerevisiae deletion strains, locus YKL190W, strain CNB1, hits give low values 1.01 | [12] 1.05 | [13] 0.985 | [14] 1.04 | [15] 1.03 | [16] 0.952 | [17] 0.989 | [18] 0.99 | [28] 1.19 | [19] 1 | [20] 0.961 | [21] 0.982 | [22] 0.988 | S. cerevisiae deletion strains, locus YOL006C, strain TOP1, hits give low values 0.942 | [23] 0.981 | [24] 1.07 | [25] 0.912

COC(OC)c1cc(=O)[nH]c(=S)[nH]1
inactive: [1] 1.01 | [2] 1.02 | [3] 1 | [26] 1.02 | [4] 0.918 | [5] 1.04 | [6] 1.03 | [7] 1.06 | [8] 1.01 | [9] 1.02 | [10] 1.01 | [11] 1.01 | [12] 1.07 | [13] 1.01 | [14] 1.11 | [15] 1.03 | [16] 1.02 | [17] 1.01 | [18] 1.03 | [28] 1.12 | [19] 1.01 | [20] 1.08 | [21] 1.01 | [22] 1.02 | [23] 0.935 | [24] 0.913 | [25] 1.03 | S. cerevisiae strains, strain wild type, hits give low values 1.01
